Screens from PubChem.
miR122 inh – miR-122 Renilla sensor signal increase in Huh7, primary screen, miR-122 inhibitor project, cell-based, single point, plate reader | activation (reporter increase), % at 12.5 µM | Huh7 miR-122 Renilla luciferase sensor, 48 h; neutral wells = 0, positive control = 100 | 0.3% of 340,000 active;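 active = mean replicate activation score at least 90 and every replicate individually at or above 90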;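 note: higher luciferase means less miR-122 activity so hits act as miR-122 inhibitors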
Glyco luc inh – increase of ERlucT glycosylation luciferase signal, primary screen, N-linked glycosylation inhibitor project, D54 ERlucT cells, luminescence, set 2. reporter increase, % at 12.5 µM. D54 ERlucT glycosylation luciferase reporter, 24 h; percent of 100 nM tunicamycin response. 0.23% of 360,000 active. AID 588692, 2011;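 active = mean luciferase reporter signal, scaled so untreated is 0 and the glycosylation-blocking control 100, at or above a set limit in every replicate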;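 note: luciferase carries N-glycosylation sites so blocking glycosylation raises the light; 0% = median of neutral control wells and 100% = median of 100 nM tunicamycin wells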
RAD52 inh – RAD52 DNA annealing inhibitors, primary screen, biochemical, FRET, single point, set 2; inhibition, % at 18.7 µM; recombinant RAD52 DNA annealing, FRET fluorescence; 0.46% of 360,000 active;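 active = every replicate showing at least 50% inhibition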
Target sequence (P43351 whole entry, looked up): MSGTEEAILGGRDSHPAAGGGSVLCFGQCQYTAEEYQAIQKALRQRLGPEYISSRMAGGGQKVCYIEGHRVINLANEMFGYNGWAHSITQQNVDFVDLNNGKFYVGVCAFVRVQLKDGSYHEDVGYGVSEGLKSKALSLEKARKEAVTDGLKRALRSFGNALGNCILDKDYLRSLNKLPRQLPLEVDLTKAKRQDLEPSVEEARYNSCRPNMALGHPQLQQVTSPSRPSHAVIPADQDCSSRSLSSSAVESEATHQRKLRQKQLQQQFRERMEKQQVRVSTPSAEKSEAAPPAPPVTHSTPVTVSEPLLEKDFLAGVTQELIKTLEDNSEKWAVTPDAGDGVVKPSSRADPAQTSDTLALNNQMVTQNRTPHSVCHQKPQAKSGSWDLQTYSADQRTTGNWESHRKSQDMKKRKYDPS
DNA FID counter – compounds displacing fluorescent DNA intercalator, primary screen, artefact control for HCV NS3 helicase inhibitor project, biochemical, FID fluorescence; 0.17% of 290,000 active; inhibition, % at 7.9 µM; AID 1845, 2009; DNA fluorescent intercalator displacement; in the data active = inhibition above about 37%;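 note: 0% = vehicle and 100% = reference compound; higher means more ethidium bromide displaced from hairpin DNA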
RAD54 inh – inhibitors of human RAD54 branch migration, primary screen, biochemical, fluorescence, single point; RAD54 Holliday junction branch migration, FAM/BHQ fluorescence; inhibition, % at 10.4 µM; 0.14% of 360,000 active; AID 602329, 2012;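 active = mean normalized replicate activity at least 40 and at least half of replicates scoring 40 or more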;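 note: 0% = median of neutral control wells and 100% = median of positive control wells; inhibitors cause a drop in the FAM fluorescence signal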
NRP1-CendR mod – modulators of CendR peptide binding to NRP-1, primary screen, biochemical, fluorescence polarization, uHTS | Neuropilin-1 (Homo sapiens), O14786 | inhibition, % at 25 µM | 0.85% of 360,000 active | FAM-RPARPAR peptide binding to NRP-1;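 active = inhibition or corrected inhibition above about 18%, plus a signal ratio from 0.5 to 1.5, limit read from the data, passing the limit was not always enough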
Active calls of the source: *; ! = repeats disagree; [ ] = another dose, or the depositor's remark. Only some compounds are listed: those with a hit (about 1.5% of all), similar ones and a draw of the others.

Cc1ccc(C(=O)Nc2ccc(C)c(S(=O)(=O)Nc3ccccc3Cl)c2)s1 was read as miR122 inh 413*, Glyco luc inh -4, RAD52 inh -21, DNA FID counter -1, RAD54 inh 4 and NRP1-CendR mod 2.
Screening CCOc1ccc(Br)cc1S(=O)(=O)Nc1ccc(Cl)c(S(=O)(=O)N(CC)c2ccccc2)c1 returned miR122 inh 281*, Glyco luc inh -2, RAD52 inh -20, DNA FID counter -9, RAD54 inh -7 and NRP1-CendR mod 5.
Nc1ccc2nc(-c3ccccc3)c(-c3ccccc3)nc2c1 was read as miR122 inh 13, Glyco luc inh 33*, RAD52 inh -21, DNA FID counter -34, RAD54 inh 2 and NRP1-CendR mod 40.
Screening COC(=O)C(CC#Cc1ccc2c(c1)[C@]1(C(=O)N2)[C@H](c2ccc(OCCO)cc2)N2[C@H](c3ccccc3)[C@H](c3ccccc3)OC(=O)[C@H]2[C@@H]1C(=O)Nc1nc2ccccc2s1)C(=O)OC returned RAD52 inh 0.
`CCCNC(=S)Nc1ccc(CC(=O)OC)cc1` gave miR122 inh 5, Glyco luc inh 1, RAD52 inh -2, DNA FID counter 2, RAD54 inh -1 and NRP1-CendR mod 24*.
For C/C(CCc1ccc2c(c1)OCO2)=N\NC(=O)c1ccccc1 the results were Glyco luc inh 0, RAD52 inh -1, DNA FID counter -5 and NRP1-CendR mod 7.
Screening C(=Cc1nc2ccccc2o1)c1ccc2c(c1)OCO2 returned miR122 inh -1, Glyco luc inh -18, RAD52 inh -8, RAD54 inh -7 and NRP1-CendR mod 26*.
CCCCOc1ccc(/C=c2\sc3ncnn3c2=O)cc1 was read as miR122 inh 2, Glyco luc inh 2, DNA FID counter -17, RAD54 inh -8 and NRP1-CendR mod 20*.
`Cc1ccc(-c2ccc(C3[C@H]4CNC[C@@H]3N4C(=O)Nc3ccc(F)cc3)cc2)cc1` (some centres not stated) gave RAD52 inh 49.
For O=C(Nc1ccccn1)c1cccc(S(=O)(=O)N2CCOCC2)c1 the results were miR122 inh 160*, Glyco luc inh 0, DNA FID counter -1, RAD54 inh -2 and NRP1-CendR mod 1.
`CN(C)CC(=O)N[C@H]1C[C@@H]2O[C@H](CO)CC[C@@H]2O[C@@H]1CCc1ccc(C2=CCCCC2)cc1` gave RAD52 inh 43.
`Cc1c(Cl)cccc1NC(=O)CCCn1cnc([N+](=O)[O-])n1` gave miR122 inh 251*, Glyco luc inh 1, RAD52 inh -4, DNA FID counter -7, RAD54 inh -2 and NRP1-CendR mod -1.
C=C1C[C@@]23CCC4[C@@](C)(CCC[C@@]4(C)C(=O)OC)C2CC[C@]1(OC(C)=O)C3 (some centres not stated) was read as miR122 inh -3, Glyco luc inh -2, RAD52 inh 0, RAD54 inh 0 and NRP1-CendR mod 30*.
Screening CCCCNC(=O)CSc1nc2ccc(C)cc2[nH]1 returned Glyco luc inh 0, RAD52 inh -7, DNA FID counter 2 and NRP1-CendR mod 35*.
`C[C@@H]1CN([C@H](C)CO)C(=O)c2cc(NS(=O)(=O)c3ccccc3)ccc2O[C@@H]1CN(C)Cc1ccncc1` gave miR122 inh 39[16.7 µM], RAD52 inh 4 and RAD54 inh 13.
Screening COc1ccc(CN(C)C[C@@H]2Oc3ccc(NC(=O)NC4CCCCC4)cc3C(=O)N([C@H](C)CO)C[C@H]2C)cc1 returned miR122 inh -6[16.7 µM], RAD52 inh -4 and RAD54 inh 40.
`COc1cc2c3c(c1)c(C1=NC(=S)NC1=O)c(O)n3C(C)(C)C=C2C` gave miR122 inh -2, Glyco luc inh 2, DNA FID counter 4, RAD54 inh 1 and NRP1-CendR mod -1.
Screening COCC(=O)N1C[C@H](C)[C@H](OC)CN(C)C(=O)c2ccc(NC(=O)c3cnccn3)cc2OC[C@H]1C returned RAD52 inh -6.
`CC1CN(Cc2c(O)ccc3c(=O)c(-c4ccccc4)coc23)CC(C)O1` (configuration not stated) gave miR122 inh 2, Glyco luc inh -2, RAD52 inh -7, DNA FID counter -19, RAD54 inh 7 and NRP1-CendR mod 38*.
`Cc1ccccc1C(=O)Nc1ccc(Br)c(C)n1` gave miR122 inh 128*, Glyco luc inh -2, DNA FID counter 0, RAD54 inh -1 and NRP1-CendR mod 8.
`O=C(C[C@H]1C[C@H]2c3cc(NC(=O)NC4CCCCC4)ccc3O[C@H]2[C@H](CO)O1)NCc1ccccc1` gave miR122 inh 12[16.7 µM], RAD52 inh -1 and RAD54 inh 1.
Screening Cc1cc(Cl)ccc1OC(C)C(=O)Nc1ccc([N+](=O)[O-])cn1 (configuration not stated) returned miR122 inh -7, Glyco luc inh -5, DNA FID counter -1, RAD54 inh -5 and NRP1-CendR mod 26*.
For Nc1ccc(-c2nc3ccccc3[nH]2)cc1 the results were miR122 inh -3, Glyco luc inh 1, RAD52 inh -30, DNA FID counter 11, RAD54 inh 38 and NRP1-CendR mod -6.
`COc1cc(C(=O)OCC#N)ccc1OCc1c(C)noc1C` gave miR122 inh 46, Glyco luc inh 31*, RAD52 inh -14, DNA FID counter -6, RAD54 inh 5 and NRP1-CendR mod 23.
`CN(C)CCNC(=O)c1cccc2ccc(-c3ccc(-c4ccccc4)cc3)nc12` gave miR122 inh -6, Glyco luc inh 16, RAD52 inh 43 and NRP1-CendR mod 3.
For COc1ccc2c(c1)C(=O)N1[C@H]3c4cc(OC)ccc4OC[C@@H]3[C@H](c3ccccc3)[C@]1(C)C(=O)N2 the results were miR122 inh -7, Glyco luc inh 62*, RAD52 inh -12, RAD54 inh 7 and NRP1-CendR mod 6.
C=C1CCN([C@@H](CC(C)C)C(=O)NCc2ccc(Cl)cc2)S(=O)(=O)c2ccccc21 was read as miR122 inh 1, Glyco luc inh -4, RAD52 inh -14, RAD54 inh 3 and NRP1-CendR mod 18.
Screening CCS(=O)(=O)N1[C@@H](CO)[C@@H](c2ccccc2)C12CN(C(=O)C1CC1)C2 returned RAD52 inh -10.
COc1cccc(CN2CC3(CN(C)C3)c3c([nH]c4cc(OC)ccc34)[C@H]2CO)c1 was read as RAD52 inh 46.
